Measurements published in PubChem BioAssay AID1345085 (National Center for Advancing Translational Sciences (NCATS), 2018).
Results filed as inconclusive are left out. Unmarked numbers belong to inactive results. Active and inactive are the calls of the source. Calls follow the shape of the dose curve; as a rule, active = well fitted cell-killing curve with a large enough effect; inconclusive = small, poorly fitted or top-dose-only effect, or effect the other way; inactive = no such curve, though single readings can be large or run the other way.

What follows are molecules tested on CAOV3 (assay: Confirmatory qHTS for gynecologic anti-cancer compounds from libraries of approved drugs and bioactive compounds). Conditions: gynecologic cancer cell panel viability, ATPlite luminescence, 48 h; series mostly up to 57.6 µM; activity change, negative = viability loss: at the top concentration.
Method in brief: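 1,000 cells/well; 16 h pre-incubation 37 C, 5% CO2; pin-transferred cpd in DMSO, 11 conc (1:3), 57.5 uM–0.977 nM; 48 h; ATPlite, 15 min RT; luminescence → IC50.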
% is scaled to controls: 0 for no effect and ±100 for the full control effect; potency is read from the fitted curve at half-maximal effect.
Also: nearly all actives have a fitted effect of over 55% in size.

Row | SMILES | activity change, negative = viability loss | Potency
1 | O=C(O)Cc1ccccc1 | 5.87% | –
2 | C[C@]12CC[C@H]3[C@@H](CCC4=CC(=O)CC[C@@H]43)[C@@H]1CC[C@@H]2OC(=O)CCc1ccccc1 | -0.126% | –
3 | CCOc1ccccc1-n1c(C(C)N2CCN(C(=O)COc3ccc(Cl)cc3)CC2)nc2ccccc2c1=O (centres undefined) | 11.5% | –
4 | C=C(C)[C@H]1Cc2c(ccc3c2O[C@@H]2COc4cc(OC)c(OC)cc4[C@@H]2C3=O)O1 | 14% | –
5 | CCNC(=O)C[C@@H]1N=C(c2ccc(Cl)cc2)c2cc(OC)ccc2-n2c(C)nnc21 | – | 1.22 µM (active)
6 | C/C=C(/C)C(=O)O[C@H]1C(C)=C2[C@H]([C@@H]1OC(=O)CCCCCCC)[C@@](C)(OC(C)=O)C[C@H](OC(=O)CCC)[C@@]1(O)[C@H]2OC(=O)[C@@]1(C)O | – | 9.68 µM (active)
7 | CCN1CCN(C(=O)Cc2ccc(Nc3ncc(F)c(Nc4ccc(C(=O)Nc5ccccc5Cl)cc4)n3)cc2)CC1 | 1.61% | –
8 | CCC(=O)O[C@H]1CC[C@H]2[C@@H]3CCC4=CC(=O)CC[C@]4(C)[C@H]3CC[C@]12C | -7.4% | –
9 | C[C@H]1CCC/C=C/C2C[C@H](O)C[C@H]2[C@H](O)/C=C/C(=O)O1 (some centres undefined) | – | 0.306 µM (active)
